Data published in PubChem BioAssay.
Active and inactive are the calls of the source.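 Rule for the calls: active = RAM network inhibition above 8.4% in each of two replicates, 3 SD over the compound average; inconclusive = above 8.4% inhibition in only one replicate; inactive = 8.4% inhibition or less in each replicate.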

Experiment: RAM signaling pathway blockade in yeast – S. cerevisiae, Pdr1DBD-CYC8 efflux-inhibited sensitized strain, primary screen (AID 1298);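 note: 0% = DMSO untreated cells without growth and 100% = 10 µM 1-NA-PP1 full growth; higher means more yeast growth rescued from 5-FOA killing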
Conditions: S. cerevisiae cbk1-as DSE1-URA3 strain, 5-FOA growth OD615, 2 d; at 50 µM; hits give high values
For `O=C(C1CC1)N1CCCN(C(=O)C2CC2)CC1`, the RAM network inhibition was 4.69% (inactive).
For `CN(CCCNC(=O)Cn1cc2c(n1)CCCC2)C1CCCCC1`, the RAM network inhibition was 1.23% (inactive).
With `Cc1cc(C(F)(F)F)nc(NCc2ccc(F)cc2)n1` the RAM network inhibition was 0.79% (inactive).
For `O=C(c1coc2ccccc2c1=O)N1CCN(c2cccc(C(F)(F)F)c2)CC1`, the RAM network inhibition was 5.68% (inactive).
With `CCc1ccc(-c2nc(C(N)=O)c3[nH]c(=O)n(-c4ccccc4OC)c3n2)cc1` the RAM network inhibition was 10.7% (inactive).
With `C=C(C)Cn1c(C2CC(=O)N(c3ccccc3F)C2)nc2ccccc21` (stereo not given) the RAM network inhibition was 1.56% (inactive).
For `CC(CC1C(C#N)=C(N)OC2=C1C(=O)CCC2)c1ccccc1` (stereo not given), the RAM network inhibition was 5.88% (inactive).
With `CCc1ncc(C(=O)c2ccc(OC)cc2)n1C` the RAM network inhibition was 5.28% (inactive).
For `CC(=O)Nc1nc(CC(=O)c2ccccc2)cs1`, the RAM network inhibition was 0.47% (inactive).
In the case of `COc1ccc(-c2[nH]ncc2-c2cnc(C)s2)c(O)c1`, the RAM network inhibition is reported as 2.98% (inactive).
In the case of `CCCC(=O)Nc1nc2ccc(OCC)cc2s1`, the RAM network inhibition is reported as 2.15% (inactive).
With `O=C(Nc1ccccc1)N1CCN2C(=O)c3ccccc3C12c1ccccc1` (stereo not given) the RAM network inhibition was 2.89% (inactive).
For `COc1ccc(N2C(=O)C3CCCN3C2c2ccc(Cl)cc2)cc1` (stereo not given), the RAM network inhibition was 2.27% (inactive).
In the case of `CN(c1ccccc1)S(=O)(=O)c1cccc(C(=O)N2CCN(c3ccccn3)CC2)c1`, the RAM network inhibition is reported as -1.92% (inactive).
For `CCOc1ccc(NC2c3ccccc3C(=O)N2c2ccc(Cl)cn2)cc1` (stereo not given), the RAM network inhibition was 3.42% (inactive).
With `COc1ccc(Nc2nnc(Cc3ccc(Cl)cc3)c(=O)[nH]2)c(OC)c1` the RAM network inhibition was 2.35% (inactive).
For `Cn1c(Cn2c(=O)sc3ccccc32)nnc1SCC(=O)Nc1ccc2c(c1)OCO2`, the RAM network inhibition was 3.46% (inactive).
For `COc1cc(OC)cc(C(=O)NCCn2ccc3ccccc32)c1`, the RAM network inhibition was 7.95% (inactive).
In the case of `NC(=O)C1CCN(C(=O)c2cc3ccccn3n2)CC1`, the RAM network inhibition is reported as 1.35% (inactive).
For `CC(Sc1ccc2nnc(-c3ccc(F)cc3)n2n1)C(=O)O` (stereo not given), the RAM network inhibition was 1.27% (inactive).
For `CCOC(=O)Cn1c(=O)oc2cc(S(=O)(=O)N3CCc4ccccc43)ccc21`, the RAM network inhibition was 2.93% (inactive).
For `CCOC(=O)c1csc(NC(=O)c2ccccc2)n1`, the RAM network inhibition was -2.57% (inactive).
For `CN(C)c1cccc(NC(=O)Cc2ccc(F)cc2)c1`, the RAM network inhibition was 5.85% (inactive).
With `CCOC(=O)c1sc2nc3n(c(=O)c2c1C)CCCCC3` the RAM network inhibition was 4.46% (inactive).
With `CCOc1ccc(C2N(c3ccc(Cl)cc3)C(=O)C3CCCN32)cc1OC` (stereo not given) the RAM network inhibition was 5.42% (inactive).
In the case of `CC1CCCCN1S(=O)(=O)c1coc(C(N)=O)c1` (stereo not given), the RAM network inhibition is reported as 0.05% (inactive).
With `Cc1ccc(NC(=O)CCNS(=O)(=O)c2cccc3nonc23)cc1` the RAM network inhibition was 4.98% (inactive).
With `CCOC1=NC(C(=O)O)c2ccccc2/C(=C(/C)Cl)N1` (stereo not given) the RAM network inhibition was 2.78% (inactive).
With `COc1cc(C2N(c3ccccc3)CCN2c2ccccc2)ccc1OC(C)=O` the RAM network inhibition was 2.35% (inactive).
For `COc1cc(S(=O)(=O)NCc2ccc3c(c2)OCO3)ccc1Cl`, the RAM network inhibition was 0.82% (inactive).
In the case of `CCOC(=O)c1cc(-c2ccc(F)cc2)n(CC(=O)Nc2nccs2)c1C`, the RAM network inhibition is reported as 4.55% (inactive).
In the case of `O=C(C1CCN(S(=O)(=O)c2cccc3cccnc23)CC1)N1CCN(Cc2ccccc2)CC1`, the RAM network inhibition is reported as 1.71% (inactive).
In the case of `COc1ccc(Cl)cc1N(CC(=O)N1CCC(C)CC1)S(C)(=O)=O`, the RAM network inhibition is reported as 1.72% (inactive).
In the case of `CCOC(=O)c1ccc2c(c1)NC(=O)C(N1CCN(c3ccc(OC)cc3)CC1)S2` (stereo not given), the RAM network inhibition is reported as 6.45% (inactive).
For `CS(=O)(=O)NCCCc1ccccc1`, the RAM network inhibition was -0.88% (inactive).
With `COc1ccc(C2C(C(=O)NCCN(C)C)c3cc(OC)c(OC)cc3C(=O)N2C)cc1OC` (stereo not given) the RAM network inhibition was 3.25% (inactive).
In the case of `O=C(Nc1nccs1)c1cccc(S(=O)(=O)N2CCOCC2)c1`, the RAM network inhibition is reported as 1.04% (inactive).
For `CC(C)C(C(=O)NC(C)(C)C)N1C(=O)c2ccccc2C1=O` (stereo not given), the RAM network inhibition was 12.4% (inactive).
For `CCOc1ccc(Br)cc1/C=N/O`, the RAM network inhibition was -0.16% (inactive).
In the case of `Cc1ccc(-n2c(SCC(=O)Nc3nccs3)nc3c(c2=O)SCC3)cc1`, the RAM network inhibition is reported as 6.62% (inactive).
